Measurements: the supplement of paper PMC10849652
Of roughly 8,800 targets only a part is listed; those with a hit were picked by preference. About 0.5% of all pairs of compound and target were hits. Values without a mark were called inactive.

Experiments:
Test in all cases: log2 fold change, soluble protein after heating vs DMSO (PISA); higher = thermal stabilisation; K562 lysate, 10 uM; active = over 0.2 and 3.5 SD of the protein, either way, in both replicates (recomputed)
nilotinib = compound: Cc1cn(-c2cc(NC(=O)c3ccc(C)c(Nc4nccc(-c5cccnc5)n4)c3)cc(C(F)(F)F)c2)cn1 [nilotinib]
Method in brief: (§1)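 A 30 min treatment with 10 μM compound was applied to crude K562 extract at 1 mg/mL protein in PBS pH 7.4 with 1 mM MgCl2. Heating for 3 min spanned 48°C-58°C, after which aliquots were pooled, adjusted to 0.5% NP-40 at 4°C and spun at 21,000xg for 90 min. TMTpro 16plex LC-MS/MS of the supernatant, with channel sums equalised, gave values recorded as log-two fold change in thermal stability against solvent controls, from duplicates.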

[1] = compound: Cc1nc(Nc2n[nH]c3c2CN(C(=O)N[C@H](CN(C)C)c2ccccc2)C3(C)C)c2sccc2n1
Method in brief: as §1

dasatinib = compound: Cc1nc(Nc2ncc(C(=O)Nc3c(C)cccc3Cl)s2)cc(N2CCN(CCO)CC2)n1 [dasatinib]
Method in brief: as §1

[2] = compound: Cc1ncc(-c2ccnc(Nc3ccc(S(C)(=O)=O)cc3)n2)n1C(C)C
Method in brief: as §1

[3] = compound: Cn1cc(-c2ccc3c(c2)CCN3C(=O)Cc2cccc(C(F)(F)F)c2)c2c(N)ncnc21
Method in brief: as §1

quisinostat = compound: Cn1cc(CNCC2CCN(c3ncc(C(=O)NO)cn3)CC2)c2ccccc21 [quisinostat]
Method in brief: as §1

tipifarnib = compound: Cn1cncc1[C@@](N)(c1ccc(Cl)cc1)c1ccc2c(c1)c(-c1cccc(Cl)c1)cc(=O)n2C [tipifarnib]
Method in brief: as §1

[4] = compound: NC(=O)Nc1cc(-c2cccc(F)c2)sc1C(=O)N[C@H]1CCCNC1
Method in brief: as §1

[5] = compound: NC(=O)c1cnc(N[C@@H]2CCCC[C@@H]2N)nc1Nc1cccc(-n2nccn2)c1
Method in brief: as §1

[6] = compound: NC1(c2ccc(-c3nc4ccn5c(=O)[nH]nc5c4cc3-c3ccccc3)cc2)CCC1
Method in brief: as §1

[7] = compound: NCC(=O)Nc1ccc(-n2nc(C(F)(F)F)cc2-c2ccc3c(ccc4ccccc43)c2)cc1
Method in brief: as §1

vorinostat = compound: O=C(CCCCCCC(=O)Nc1ccccc1)NO [vorinostat]
Method in brief: as §1

silmitasertib = compound: O=C(O)c1ccc2c(c1)nc(Nc1cccc(Cl)c1)c1ccncc12 [silmitasertib]
Method in brief: as §1

[8] = compound: O=C1NC(=O)C(c2cnc3ccccn23)=C1c1cn2c3c(cc(F)cc13)CN(C(=O)N1CCCCC1)CC2
Method in brief: as §1

entospletinib = compound: c1cn2cc(-c3ccc4cn[nH]c4c3)nc(Nc3ccc(N4CCOCC4)cc3)c2n1 [entospletinib]
Method in brief: as §1

Chain of UniProt Q9H6K1 (Q9H6K1 whole entry, looked up): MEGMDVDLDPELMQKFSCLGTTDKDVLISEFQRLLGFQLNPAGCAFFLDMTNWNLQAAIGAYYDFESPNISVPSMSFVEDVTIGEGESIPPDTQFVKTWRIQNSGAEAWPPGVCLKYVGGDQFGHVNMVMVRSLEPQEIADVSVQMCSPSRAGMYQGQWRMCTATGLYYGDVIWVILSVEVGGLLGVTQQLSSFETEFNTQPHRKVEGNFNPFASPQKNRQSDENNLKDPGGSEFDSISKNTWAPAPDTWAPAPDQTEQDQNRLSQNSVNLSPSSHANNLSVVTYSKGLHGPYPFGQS
Chain of UniProt Q13418 (Q13418 whole entry, looked up): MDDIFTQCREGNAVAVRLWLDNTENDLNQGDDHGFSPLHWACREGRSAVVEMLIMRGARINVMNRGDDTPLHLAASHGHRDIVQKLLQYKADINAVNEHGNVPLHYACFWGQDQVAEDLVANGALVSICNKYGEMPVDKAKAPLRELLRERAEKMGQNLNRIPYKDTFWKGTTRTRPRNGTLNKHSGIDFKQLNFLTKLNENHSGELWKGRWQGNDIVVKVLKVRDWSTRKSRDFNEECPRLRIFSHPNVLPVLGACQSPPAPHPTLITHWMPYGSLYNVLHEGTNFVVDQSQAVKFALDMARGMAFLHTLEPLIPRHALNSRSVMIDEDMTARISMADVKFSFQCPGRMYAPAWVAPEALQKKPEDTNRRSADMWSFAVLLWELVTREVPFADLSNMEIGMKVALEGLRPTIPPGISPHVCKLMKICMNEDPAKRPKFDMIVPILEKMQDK
Chain of UniProt Q96SY0 (Q96SY0 whole entry, looked up): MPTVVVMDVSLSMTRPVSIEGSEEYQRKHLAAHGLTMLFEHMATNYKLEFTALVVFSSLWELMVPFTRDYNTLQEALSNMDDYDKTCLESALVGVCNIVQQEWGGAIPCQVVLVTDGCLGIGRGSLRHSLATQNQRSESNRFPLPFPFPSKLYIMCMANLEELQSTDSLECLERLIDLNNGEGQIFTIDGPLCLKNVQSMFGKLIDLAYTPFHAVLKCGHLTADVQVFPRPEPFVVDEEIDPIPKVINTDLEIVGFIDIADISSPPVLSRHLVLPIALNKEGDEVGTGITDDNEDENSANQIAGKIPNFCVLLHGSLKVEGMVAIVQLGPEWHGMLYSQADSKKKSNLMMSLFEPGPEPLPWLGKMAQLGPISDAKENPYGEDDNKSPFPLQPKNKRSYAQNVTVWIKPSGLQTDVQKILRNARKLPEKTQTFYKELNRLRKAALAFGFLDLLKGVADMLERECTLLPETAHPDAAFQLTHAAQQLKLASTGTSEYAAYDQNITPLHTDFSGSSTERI
Chain of UniProt Q14145 (Q14145 whole entry, looked up): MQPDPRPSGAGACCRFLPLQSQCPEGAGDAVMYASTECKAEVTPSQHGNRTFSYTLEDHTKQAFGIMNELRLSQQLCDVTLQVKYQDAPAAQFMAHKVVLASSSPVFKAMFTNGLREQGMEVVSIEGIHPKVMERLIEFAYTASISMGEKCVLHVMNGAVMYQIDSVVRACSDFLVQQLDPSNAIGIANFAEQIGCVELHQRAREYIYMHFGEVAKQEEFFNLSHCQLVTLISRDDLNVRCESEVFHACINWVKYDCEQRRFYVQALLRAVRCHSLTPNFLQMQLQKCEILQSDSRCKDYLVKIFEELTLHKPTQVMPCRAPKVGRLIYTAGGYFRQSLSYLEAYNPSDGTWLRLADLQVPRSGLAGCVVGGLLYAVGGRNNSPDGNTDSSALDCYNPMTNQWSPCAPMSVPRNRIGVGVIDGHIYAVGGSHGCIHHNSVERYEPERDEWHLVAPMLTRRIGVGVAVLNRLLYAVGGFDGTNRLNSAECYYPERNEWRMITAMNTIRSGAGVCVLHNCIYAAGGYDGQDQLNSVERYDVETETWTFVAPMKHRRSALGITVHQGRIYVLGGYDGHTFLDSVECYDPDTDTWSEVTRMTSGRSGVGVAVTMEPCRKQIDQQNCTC
Chain of UniProt Q9BXW7 (Q9BXW7 whole entry, looked up): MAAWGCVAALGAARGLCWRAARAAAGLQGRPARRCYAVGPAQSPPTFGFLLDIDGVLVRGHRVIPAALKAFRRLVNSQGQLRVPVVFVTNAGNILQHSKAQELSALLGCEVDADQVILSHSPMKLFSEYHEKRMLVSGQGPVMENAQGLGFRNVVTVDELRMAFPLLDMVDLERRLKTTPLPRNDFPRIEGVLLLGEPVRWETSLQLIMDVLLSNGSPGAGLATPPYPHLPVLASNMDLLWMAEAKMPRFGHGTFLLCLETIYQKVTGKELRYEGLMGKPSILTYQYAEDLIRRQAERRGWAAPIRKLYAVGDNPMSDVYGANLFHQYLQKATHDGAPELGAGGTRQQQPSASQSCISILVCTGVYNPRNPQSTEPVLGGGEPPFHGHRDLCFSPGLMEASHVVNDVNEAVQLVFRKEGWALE
Chain of UniProt P52272 (P52272 whole entry, looked up): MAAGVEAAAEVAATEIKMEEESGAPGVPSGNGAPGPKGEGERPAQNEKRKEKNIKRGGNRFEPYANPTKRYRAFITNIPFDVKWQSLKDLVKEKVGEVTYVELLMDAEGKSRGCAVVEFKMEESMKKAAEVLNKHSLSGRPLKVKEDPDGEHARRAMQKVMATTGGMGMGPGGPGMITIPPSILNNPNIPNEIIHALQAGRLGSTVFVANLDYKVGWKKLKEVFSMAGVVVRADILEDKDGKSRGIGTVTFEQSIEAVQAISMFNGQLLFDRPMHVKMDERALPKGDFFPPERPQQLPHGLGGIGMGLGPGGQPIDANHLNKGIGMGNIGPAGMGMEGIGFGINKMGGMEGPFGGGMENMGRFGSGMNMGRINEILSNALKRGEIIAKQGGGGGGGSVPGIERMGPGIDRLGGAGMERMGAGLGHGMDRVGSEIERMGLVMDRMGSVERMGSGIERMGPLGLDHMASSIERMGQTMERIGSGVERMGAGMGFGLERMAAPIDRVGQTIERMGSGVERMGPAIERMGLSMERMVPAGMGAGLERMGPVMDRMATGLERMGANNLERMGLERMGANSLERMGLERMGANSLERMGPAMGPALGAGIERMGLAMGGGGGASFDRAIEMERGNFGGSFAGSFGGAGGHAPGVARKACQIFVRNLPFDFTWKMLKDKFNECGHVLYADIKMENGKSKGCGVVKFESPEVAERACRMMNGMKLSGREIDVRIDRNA
Chain of UniProt P52789 (P52789 whole entry, looked up): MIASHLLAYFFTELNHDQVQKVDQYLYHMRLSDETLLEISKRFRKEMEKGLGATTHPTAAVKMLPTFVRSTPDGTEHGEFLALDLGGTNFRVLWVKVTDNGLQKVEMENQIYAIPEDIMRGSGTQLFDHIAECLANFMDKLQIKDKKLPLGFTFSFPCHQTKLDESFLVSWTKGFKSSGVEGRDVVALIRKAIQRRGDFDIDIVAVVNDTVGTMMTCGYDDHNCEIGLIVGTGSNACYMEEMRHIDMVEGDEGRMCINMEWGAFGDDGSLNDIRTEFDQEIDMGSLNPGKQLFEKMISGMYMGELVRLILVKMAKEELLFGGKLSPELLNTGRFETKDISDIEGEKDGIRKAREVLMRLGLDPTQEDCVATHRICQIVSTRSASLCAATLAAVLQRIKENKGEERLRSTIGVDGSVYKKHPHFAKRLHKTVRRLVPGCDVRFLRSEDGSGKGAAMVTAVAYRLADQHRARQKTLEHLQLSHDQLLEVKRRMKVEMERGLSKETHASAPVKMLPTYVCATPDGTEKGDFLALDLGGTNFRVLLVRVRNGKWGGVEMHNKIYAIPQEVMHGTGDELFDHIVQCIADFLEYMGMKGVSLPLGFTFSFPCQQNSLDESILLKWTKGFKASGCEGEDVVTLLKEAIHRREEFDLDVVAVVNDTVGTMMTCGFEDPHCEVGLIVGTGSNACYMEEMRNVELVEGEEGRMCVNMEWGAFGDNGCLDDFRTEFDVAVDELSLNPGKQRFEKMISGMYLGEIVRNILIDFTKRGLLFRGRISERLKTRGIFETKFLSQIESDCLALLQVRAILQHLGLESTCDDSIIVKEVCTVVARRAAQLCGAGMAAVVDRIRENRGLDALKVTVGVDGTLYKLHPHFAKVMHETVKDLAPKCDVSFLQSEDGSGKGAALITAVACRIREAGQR
Chain of UniProt P35914 (P35914 whole entry, looked up): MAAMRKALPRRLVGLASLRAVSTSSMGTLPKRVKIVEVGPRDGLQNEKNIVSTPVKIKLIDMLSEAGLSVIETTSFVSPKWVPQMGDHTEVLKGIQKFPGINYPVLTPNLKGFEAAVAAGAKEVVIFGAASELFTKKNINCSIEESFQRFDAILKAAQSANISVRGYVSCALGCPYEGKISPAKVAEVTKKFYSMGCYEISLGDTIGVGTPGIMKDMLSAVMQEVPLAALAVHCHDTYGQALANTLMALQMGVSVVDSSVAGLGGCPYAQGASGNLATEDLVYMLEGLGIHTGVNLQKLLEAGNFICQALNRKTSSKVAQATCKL
Chain of UniProt Q9H4A6 (Q9H4A6 whole entry, looked up): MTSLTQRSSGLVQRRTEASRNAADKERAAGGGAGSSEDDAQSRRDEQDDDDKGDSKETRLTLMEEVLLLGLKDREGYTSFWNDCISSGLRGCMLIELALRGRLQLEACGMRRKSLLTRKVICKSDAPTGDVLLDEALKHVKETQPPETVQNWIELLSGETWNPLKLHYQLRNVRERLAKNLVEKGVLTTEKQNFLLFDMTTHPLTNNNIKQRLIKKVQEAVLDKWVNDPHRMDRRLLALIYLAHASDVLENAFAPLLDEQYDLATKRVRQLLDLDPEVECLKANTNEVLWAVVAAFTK
Chain of UniProt Q8NC54 (Q8NC54 whole entry, looked up): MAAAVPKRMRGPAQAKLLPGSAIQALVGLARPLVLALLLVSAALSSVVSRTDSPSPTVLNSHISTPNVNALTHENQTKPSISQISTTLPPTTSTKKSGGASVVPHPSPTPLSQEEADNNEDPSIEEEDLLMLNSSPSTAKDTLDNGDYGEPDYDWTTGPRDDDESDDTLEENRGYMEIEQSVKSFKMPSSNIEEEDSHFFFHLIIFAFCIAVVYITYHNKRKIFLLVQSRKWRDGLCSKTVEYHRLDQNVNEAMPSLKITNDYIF

Row | Target | log2 fold change (nilotinib) | log2 fold change [1] | log2 fold change (dasatinib) | log2 fold change [2] | log2 fold change [3] | log2 fold change (quisinostat) | log2 fold change (tipifarnib) | log2 fold change [4] | log2 fold change [5] | log2 fold change [6] | log2 fold change [7] | log2 fold change (vorinostat) | log2 fold change (silmitasertib) | log2 fold change [8] | log2 fold change (entospletinib)
1 | GORASP1 (UniProt Q9BQQ3) | 0.011 | -0.02 | -0.019 | 0.034 | 0.048 | 0.034 | -0.006 | -0.071 | 0.177 | -0.11 | -0.041 | -0.01 | 0.067 | -0.018 | -0.09
2 | HSPA8 (UniProt E9PK54) | 0.023 | -0.053 | -0.024 | -0.021 | -0.032 | -0.093 | -0.01 | 0.113 | -0.033 | 0.004 | 0.068 | -0.004 | -0.037 | -0.022 | 0.012
3 | HNRNPL (UniProt P14866) | -0.011 | -0.015 | -0.036 | 0.013 | 0.068 | -0.07 | 0.012 | 0.042 | -0.001 | 0.022 | 0.005 | -0.445 (active) | 0.072 | 0.028 | 0.007
4 | IGF2BP3 (UniProt O00425) | -0.046 | 0.008 | -0.035 | 0.006 | 0.063 | -0.045 | 0.008 | 0.039 | 0.013 | -0.027 | -0.012 | -0.305 (active) | 0.025 | 0 | 0.006
5 | INPPL1 (UniProt O15357) | -0.007 | -0.001 | -0.031 | -0.02 | 0.035 | 0 | -0.026 | 0.032 | 0.028 | 0.003 | 0.025 | -0.528 (active) | 0.057 | 0.017 | -0.015
6 | ILK (UniProt Q13418) | 0.01 | -0.066 | 0.071 | 0 | 0.014 | -0.076 | -0.001 | 0.097 | -0.022 | -0.036 | -0.047 | -0.343 (active) | 0.086 | 0.019 | 0.096
7 | INTS14 (UniProt Q96SY0) | 0.024 | 0.023 | -0.038 | -0.023 | -0.004 | -0.018 | -0.004 | -0.01 | -0.026 | -0.011 | -0.008 | -0.311 (active) | 0.002 | 0.023 | 0.026
8 | HDHD5 (UniProt Q9BXW7) | 0.157 | -0.081 | 0.023 | -0.052 | -0.042 | -0.026 | -0.008 | 0.028 | -0.014 | -0.036 | 0.018 | -0.249 (active) | 0.043 | -0.002 | -0.059
9 | HDLBP, A0A024R4E5 | -0.011 | 0.006 | -0.038 | 0.014 | 0.015 | -0.076 | 0.001 | 0.018 | -0.002 | -0.022 | 0.009 | -0.427 (active) | -0.013 | 0.004 | 0.009
10 | HIST2H2AA3 (UniProt Q6FI13) | 0.135 | -0.098 | 0.081 | 0.035 | -0.041 | 0.064 | 0.058 | 0.076 | 0.01 | 0.048 | -0.056 | 0.12 | -0.073 | 0.068 | -0.106
11 | HNRNPM (UniProt P52272) | 0.022 | -0.043 | -0.109 | -0.05 | 0.01 | 0.055 | -0.112 | 0.054 | -0.002 | 0.053 | -0.008 | -0.235 (active) | 0.022 | -0.05 | 0.015
12 | KEAP1 (UniProt Q14145) | -0.01 | 0.01 | -0.023 | -0.014 | -0.044 | -0.078 | -0.02 | 0.011 | 0.022 | -0.002 | -0.019 | -0.262 (active) | -0.008 | -0.022 | 0.001
13 | HSPA14 (UniProt Q0VDF9) | -0.032 | -0.001 | -0.018 | 0.009 | 0.034 | -0.026 | 0.021 | 0.037 | 0.001 | -0.025 | -0.022 | -0.226 (active) | 0.035 | -0.007 | -0.009
14 | INTS7 (UniProt Q9NVH2) | -0.02 | -0.014 | -0.004 | -0.009 | -0.008 | -0.071 | 0.037 | 0.088 | 0.032 | -0.002 | 0.017 | -0.149 | -0.011 | 0.189 | 0.03
15 | GNB1 (UniProt P62873) | 0.075 | 0.057 | -0.078 | 0.098 | -0.029 | 0.107 | 0.019 | -0.137 | -0.027 | -0.018 | 0.026 | 0.064 | 0.041 | -0.037 | 0.054
16 | HMGN4 (UniProt O00479) | 0.049 | -0.072 | 0.192 | 0.009 | 0.003 | 0.171 | 0.001 | -0.019 | 0.012 | -0.028 | -0.095 | 0.192 | -0.012 | 0.067 | 0.163
17 | KCT2 (UniProt Q8NC54) | -0.034 | 0.008 | 0.025 | -0.025 | 0.043 | 0.031 | 0.001 | 0.024 | 0.051 | 0.005 | 0.015 | 0.157 | 0.005 | -0.04 | -0.026
18 | HMGCL (UniProt P35914) | 0.011 | -0.041 | 0.029 | 0.023 | 0.02 | -0.017 | -0.013 | 0.018 | -0.033 | 0.015 | -0.025 | -0.226 (active) | 0.059 | 0.033 | 0
19 | ILRUN (UniProt Q9H6K1) | -0.12 | -0.038 | -0.003 | -0.073 | 0.005 | -0.047 | -0.012 | 0.033 | 0.041 | -0.038 | 0.002 | -0.047 | 0.001 | -0.01 | -0.013
20 | HK2 (UniProt P52789) | 0.065 | -0.003 | -0.052 | 0 | 0.033 | -0.079 | -0.01 | 0.048 | 0.035 | -0.031 | -0.018 | -0.443 (active) | 0.038 | 0.007 | 0.022
21 | GOLPH3 (UniProt Q9H4A6) | -0.008 | 0.008 | -0.071 | 0.044 | -0.013 | -0.065 | -0.039 | 0.012 | -0.023 | -0.02 | -0.06 | -0.06 | -0.001 | 0.023 | 0.026
